Reference: PubChem BioAssay AID1159580 (chemical genetic matrix, 2015)
The campaign covered roughly 5,500 compounds. About 2,000 (36%) were called active. Inconclusive results (about 18%) are left out. Rule as the data show it: active = normalized growth mostly below about 0.91 (no sharp cut-off); inconclusive = no clear call, values can overlap the other calls; inactive = mostly above about 0.92. The list shows a part of the results.

Assay: chemical genetic growth profiling, strain panel (AID 1159580);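 also: tested at 20 µM; growth read once vehicle control cultures reached saturation at 30 °C; 1 = growth at the plate median or of vehicle wells; lower values mean less growth of the strain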
Conditions: growth OD

Measured: normalized growth

C=C[C@@](C)(O)CCC1C(=C)C[C@H](O)C2C(C)(C)CCCC12C (some centres not stated)
inactive: S. cerevisiae deletion strains, locus YJR075W, strain HOC1, stronger effect = lower value 1.01 | S. cerevisiae deletion strains, locus YKL009W, strain mrt4, stronger effect = lower value 1.01 | S. cerevisiae deletion strains, locus YKL068W, stronger effect = lower value 1.01 | S. cerevisiae deletion strains, locus YKL085W, strain MDH1 (second series), stronger effect = lower value 1.02 | S. cerevisiae deletion strains, locus YKL085W, strain MDH1, stronger effect = lower value 1.02 | S. cerevisiae deletion strains, locus YKL160W, strain elf1, stronger effect = lower value 0.981 | S. cerevisiae deletion strains, locus YKL190W, strain CNB1, stronger effect = lower value 1.01 | S. cerevisiae deletion strains, locus YKR001C, strain vps1, stronger effect = lower value 1.01 | S. cerevisiae deletion strains, locus YKR026C, strain gcn3, stronger effect = lower value 0.992 | S. cerevisiae deletion strains, locus YKR091W, strain srl3, stronger effect = lower value 0.991 | S. cerevisiae deletion strains, locus YLL001W, strain dnm1, stronger effect = lower value 0.97 | S. cerevisiae deletion strains, locus YLL026W, stronger effect = lower value 0.998 | S. cerevisiae deletion strains, locus YLL041C, strain sdh2, stronger effect = lower value 0.984 | S. cerevisiae deletion strains, locus YLR027C, strain aat2, stronger effect = lower value 0.995 | S. cerevisiae deletion strains, locus YLR039C, strain RIC1, stronger effect = lower value 0.949 | S. cerevisiae deletion strains, locus YLR058C, strain SHM2, stronger effect = lower value 1.01 | S. cerevisiae deletion strains, locus YLR102C, strain apc9, stronger effect = lower value 1.03 | S. cerevisiae deletion strains, locus YLR113W, strain HOG1, stronger effect = lower value 0.867 | S. cerevisiae deletion strains, locus YLR221C, strain rsa3, stronger effect = lower value 0.968 | S. cerevisiae deletion strains, locus YLR258W, strain gsy2, stronger effect = lower value 0.983 | S. cerevisiae deletion strains, locus YLR262C, strain YPT6 (second series), stronger effect = lower value 0.876 | S. cerevisiae deletion strains, locus YLR262C, strain YPT6, stronger effect = lower value 0.943 | S. cerevisiae deletion strains, locus YLR268W, strain sec22, stronger effect = lower value 1.01 | S. cerevisiae deletion strains, locus YLR320W, strain mms22, stronger effect = lower value 0.946 | S. cerevisiae deletion strains, locus YLR330W, strain CHS5, stronger effect = lower value 1.01 | S. cerevisiae deletion strains, locus YLR342W, strain FKS1 (second series), stronger effect = lower value 0.985 | S. cerevisiae deletion strains, locus YLR342W, strain FKS1, stronger effect = lower value 0.976 | S. cerevisiae deletion strains, locus YLR357W, strain rsc2, stronger effect = lower value 1.01 | S. cerevisiae deletion strains, locus YLR370C, strain arc18, stronger effect = lower value 0.976 | S. cerevisiae deletion strains, locus YLR371W, strain rom2, stronger effect = lower value 1.04 | S. cerevisiae deletion strains, locus YLR384C, strain iki3, stronger effect = lower value 0.98 | S. cerevisiae deletion strains, locus YLR418C, strain cdc73, stronger effect = lower value 0.994 | S. cerevisiae deletion strains, locus YML016C, strain PPZ1, stronger effect = lower value 1 | S. cerevisiae deletion strains, locus YML032C, strain rad52, stronger effect = lower value 1.05 | S. cerevisiae deletion strains, locus YML120C, strain ndi1, stronger effect = lower value 0.99 | S. cerevisiae deletion strains, locus YML124C, strain tub3, stronger effect = lower value 1.02 | S. cerevisiae deletion strains, locus YMR058W, strain fet3, stronger effect = lower value 0.995 | S. cerevisiae deletion strains, locus YMR078C, strain ctf18, stronger effect = lower value 1.03 | S. cerevisiae deletion strains, locus YMR125W, strain sto1, stronger effect = lower value 1.01 | S. cerevisiae deletion strains, locus YMR129W, stronger effect = lower value 0.985 | S. cerevisiae deletion strains, locus YMR205C, strain PFK2, stronger effect = lower value 0.934 | S. cerevisiae deletion strains, locus YMR223W, strain ubp8, stronger effect = lower value 1.02 | S. cerevisiae deletion strains, locus YMR231W, strain pep5, stronger effect = lower value 0.999 | S. cerevisiae deletion strains, locus YMR263W, strain SAP30, stronger effect = lower value 1.01 | S. cerevisiae deletion strains, locus YMR307W, strain GAS1, stronger effect = lower value 1.01 | S. cerevisiae deletion strains, locus YNL067W, strain RPL9B, stronger effect = lower value 0.996 | S. cerevisiae deletion strains, locus YNL071W, strain lat1, stronger effect = lower value 0.928 | S. cerevisiae deletion strains, locus YNL128W, strain TEP1, stronger effect = lower value 1.01 | S. cerevisiae deletion strains, locus YNL153C, strain GIM3, stronger effect = lower value 1.01 | S. cerevisiae deletion strains, locus YNL183C, strain NPR1, stronger effect = lower value 0.923 | S. cerevisiae deletion strains, locus YNL209W, strain ssb2, stronger effect = lower value 0.998 | S. cerevisiae deletion strains, locus YNL233W, strain BNI4, stronger effect = lower value 1.02 | S. cerevisiae deletion strains, locus YNL248C, strain rpa49, stronger effect = lower value 0.984 | S. cerevisiae deletion strains, locus YNL250W, strain rad50, stronger effect = lower value 1.03 | S. cerevisiae deletion strains, locus YNL271C, strain bni1, stronger effect = lower value 1.03 | S. cerevisiae deletion strains, locus YNL298W, strain CLA4, stronger effect = lower value 1.02 | S. cerevisiae deletion strains, locus YNL307C, strain MCK1, stronger effect = lower value 1 | S. cerevisiae deletion strains, locus YNL322C, strain KRE1 (second series), stronger effect = lower value 0.986 | S. cerevisiae deletion strains, locus YNL322C, strain KRE1, stronger effect = lower value 1.01 | S. cerevisiae deletion strains, locus YNR049C, strain mso1, stronger effect = lower value 0.994 | S. cerevisiae deletion strains, locus YNR052C, strain pop2, stronger effect = lower value 1.02 | S. cerevisiae deletion strains, locus YOL006C, strain TOP1, stronger effect = lower value 0.935 | S. cerevisiae deletion strains, locus YOL012C, strain htz1 1.27 | S. cerevisiae deletion strains, locus YOL147C, strain pex11, stronger effect = lower value 1.02 | S. cerevisiae deletion strains, locus YOR001W, strain rrp6, stronger effect = lower value 0.984 | S. cerevisiae deletion strains, locus YOR061W, strain CKA2, stronger effect = lower value 1.01 | S. cerevisiae deletion strains, locus YOR069W, strain VPS5, stronger effect = lower value 1.01 | S. cerevisiae deletion strains, locus YOR070C, strain gyp1, stronger effect = lower value 0.986 | S. cerevisiae deletion strains, locus YOR080W, strain dia2, stronger effect = lower value 0.998 | S. cerevisiae deletion strains, locus YOR083W, strain WHI5, stronger effect = lower value 0.964 | S. cerevisiae deletion strains, locus YOR106W, strain vam3, stronger effect = lower value 0.978 | S. cerevisiae deletion strains, locus YOR136W, strain idh2, stronger effect = lower value 1.03 | S. cerevisiae deletion strains, locus YOR144C, strain elg1, stronger effect = lower value 1.02 | S. cerevisiae deletion strains, locus YOR184W, strain ser1, stronger effect = lower value 1.01 | S. cerevisiae deletion strains, locus YOR231W, strain MKK1, stronger effect = lower value 0.923 | S. cerevisiae deletion strains, locus YOR265W, strain rbl2, stronger effect = lower value 0.992 | S. cerevisiae deletion strains, locus YOR270C, strain vph1, stronger effect = lower value 0.886 | S. cerevisiae deletion strains, locus YOR290C, strain snf2, stronger effect = lower value 0.934 | S. cerevisiae deletion strains, locus YOR316C, strain cot1, stronger effect = lower value 1.03 | S. cerevisiae deletion strains, locus YPL051W, strain arl3, stronger effect = lower value 0.975 | S. cerevisiae deletion strains, locus YPL055C, strain LGE1, stronger effect = lower value 1.01 | S. cerevisiae deletion strains, locus YPL078C, strain atp4, stronger effect = lower value 0.978 | S. cerevisiae deletion strains, locus YPL106C, strain sse1, stronger effect = lower value 1.03 | S. cerevisiae deletion strains, locus YPL240C, strain hsp82, stronger effect = lower value 0.984 | S. cerevisiae deletion strains, locus YPL241C, strain CIN2, stronger effect = lower value 1.01 | S. cerevisiae deletion strains, locus YPL256C, strain CLN2, stronger effect = lower value 0.953 | S. cerevisiae deletion strains, locus YPR119W, strain clb2, stronger effect = lower value 1.03 | S. cerevisiae deletion strains, locus YPR141C, strain kar3, stronger effect = lower value 1.03 | S. cerevisiae deletion strains, locus YPR163C, strain tif3, stronger effect = lower value 1.02 | S. cerevisiae deletion strains, locus YPR167C, strain met16, stronger effect = lower value 1.02 | S. cerevisiae deletion strains, strain wtn01, stronger effect = lower value 1.02 | S. cerevisiae strains, strain wild type, stronger effect = lower value 1.01
